From PubChem BioAssay
A selection: hits, their analogues and other compounds. The true share with any hit is near 17%.
DT40 TDP1 no CPT – qHTS for Inhibitors of human tyrosyl-DNA phosphodiesterase 1 (TDP1): qHTS in cells in absence of CPT | DT40 Tdp1-/- hTDP1 cells, no CPT, ATP luminescence, 48 h | Potency, µM (series often up to 46.2 µM), usual class: inhibitors | 420,000 tested, 15% active | AID 686978, 2013; further: nearly all actives have a fitted effect of over 55% in size
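Camptothecin absent (DMSO only). Human TDP1-complemented DT40 knockout cells, 400 cells/well, 37 °C for minimum 48 hr; ATP measured via CellTiter-Glo, 30 min dark incubation, luminescence.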
TDP1 cell CPT – DT40-hTDP1 cell growth loss with CPT. AID 686979. 420,000 tested, 12% active. Potency, µM (top dose mostly 46.2 µM), hits mostly inhibitors. chicken DT40 Tdp1-/-;hTDP1 cells + 20 nM CPT, ATP luminescence, 48 h; further: nearly all actives have a fitted effect of over 55% in size
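Chicken DT40 Tdp1-/- cells complemented with human TDP1, 400 cells/well, exposed to compounds plus 20 nM camptothecin for at least 48 h at 37 C; viability read as ATP content by CellTiter-Glo luminescence.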
TDP1 inh – inhibitors of human tyrosyl-DNA phosphodiesterase TDP1; Q9NUW8; recombinant TDP1, AlphaScreen DNA substrate cleavage; Potency, µM (doses to about 130 µM), actives largely listed as inhibitors; 350,000 tested, 0.28% active; further: nearly all actives have a fitted effect of over 40% in size
Target sequence (Q9NUW8 whole entry, looked up): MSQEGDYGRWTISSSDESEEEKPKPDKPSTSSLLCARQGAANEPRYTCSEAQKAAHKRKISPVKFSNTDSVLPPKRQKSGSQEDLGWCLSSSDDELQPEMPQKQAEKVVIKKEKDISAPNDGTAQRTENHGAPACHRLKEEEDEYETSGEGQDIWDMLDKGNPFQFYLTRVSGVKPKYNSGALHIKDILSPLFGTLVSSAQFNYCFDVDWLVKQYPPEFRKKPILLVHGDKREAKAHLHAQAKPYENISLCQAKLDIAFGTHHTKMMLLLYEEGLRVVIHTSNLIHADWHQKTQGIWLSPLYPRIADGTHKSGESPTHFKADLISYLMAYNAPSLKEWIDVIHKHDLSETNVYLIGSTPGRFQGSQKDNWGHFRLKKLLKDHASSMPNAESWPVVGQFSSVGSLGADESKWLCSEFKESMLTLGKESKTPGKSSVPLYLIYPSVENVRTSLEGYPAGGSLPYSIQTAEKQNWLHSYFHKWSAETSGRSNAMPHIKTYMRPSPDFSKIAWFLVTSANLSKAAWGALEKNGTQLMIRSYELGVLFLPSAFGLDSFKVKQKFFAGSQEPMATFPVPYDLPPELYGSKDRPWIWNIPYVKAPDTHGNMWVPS
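Enzyme-compound mixtures sat 15 min at room temperature, followed by a 5 min reaction with 15 nM final substrate and 10 min with AlphaScreen beads. Recombinant human Tdp1 was used at 1 nM final.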
ClpP mod – qHTS Assay for Activators of ClpP | ATP-dependent Clp protease proteolytic subunit (Bacillus subtilis (strain 168)), P80244 | Potency, µM (titrated, usually from 57.5 µM) | purified B. subtilis ClpP, FRET peptide cleavage, 20 min | 340,000 tested, 1.9% active; active means well fitted falling curve with a large enough effect; inconclusive means small, poorly fitted or top-dose-only effect; inactive means no such curve, though single readings can be large or run the other way; further: the source files actives as falling curves though it sought activators and does not explain the sign; nearly all actives have a fitted effect of over 65% in size
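ClpP 10 microg/mL final, pH 8 Tris/KCl buffer with BSA, glycerol, Tween-20; compound pinned in; FRET-FV substrate; RT 20 min; Ex320/Em430; ΔFRET vs ADEP 5.8 microM, DMSO, no enzyme.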
Of the large screens only hits and unclear results are named; the others gave an inactive call. Unless noted, the call rests on the fitted dose curve; in most records, active means well fitted curve in the direction sought with a large enough effect; inconclusive means small, poorly fitted or top-dose-only effect, or another doubt; inactive means no such curve, though single readings can be large; an effect the other way counts as inactive or inconclusive.

COc1cc2[nH]c(=S)n(C3CCN(Cc4ccccc4)CC3)c(=O)c2cc1OC	DT40 TDP1 no CPT 18.4µM, TDP1 cell CPT inconclusive
COc1cc(C(=O)Nc2ccc3nc4n(c(=O)c3c2)CCCCC4)cc(OC)c1OC	DT40 TDP1 no CPT 23µM, TDP1 cell CPT inconclusive
N[C@@H](Cn1cc(I)c(=O)n(Cc2ccc(C(=O)O)cc2)c1=O)C(=O)O	none (no result: ClpP mod)
N#C/C(=N\Nc1ccccc1)C(N)=S	DT40 TDP1 no CPT inconclusive (no result: ClpP mod)
CCCc1cc(=O)n2[nH]c(-c3ccc(C)cc3)cc2n1	DT40 TDP1 no CPT inconclusive, TDP1 cell CPT inconclusive, ClpP mod 14µM
CCOC(=O)c1ccc(NC(=O)c2cc(=O)c3ccc(C)c(C)c3o2)cc1	DT40 TDP1 no CPT inconclusive, TDP1 cell CPT inconclusive
Cc1ccccc1CNC(=O)C(C)Sc1ccccc1 (stereo not drawn)	none (no result: TDP1 inh)
CCO[C@@H]1OC(C(=O)N2CCN(Cc3ccccc3)CC2)=C[C@H](c2coc3ccccc3c2=O)[C@H]1CCCO	DT40 TDP1 no CPT 7.3µM, TDP1 cell CPT 8.2µM
CCOC(=O)c1cc(-c2ccccc2)n(CC(=O)Nc2ccc(OC)cc2OC)c1C	DT40 TDP1 no CPT inconclusive, TDP1 cell CPT 16µM
CSCCC(C(=O)Nc1c(C)cccc1C)N1CCN(c2ccc(C(F)(F)F)cn2)CC1 (stereo not drawn)	none (no result: TDP1 inh)
CC(C(O)c1cc(=O)c(OCc2ccccc2)co1)[N+](=O)[O-] (stereo not drawn)	DT40 TDP1 no CPT inconclusive, TDP1 cell CPT inconclusive (no result: TDP1 inh)
CCn1c(CNc2ccc(F)cc2)nnc1SCCN1CCCCC1	none
Cc1ccc(NC(=O)CSc2nc(O)c(Cc3ccccc3)c(=O)n2-c2ccccc2)cc1	none (no result: ClpP mod)
COc1cccc(Nc2ncc3nc(C)c(=O)n(C)c3n2)c1	TDP1 cell CPT inconclusive (no result: TDP1 inh, ClpP mod)
Cc1c(Br)c([N+](=O)[O-])nn1C(C)C(=O)N1CCc2ccccc2C1 (stereo not drawn)	none
Cc1ccc(-n2nnnc2-c2cnc(-c3cccnc3)nc2C(F)(F)F)cc1	DT40 TDP1 no CPT 5.8µM, TDP1 cell CPT 18µM
COc1ccc(OC)c(S(=O)(=O)NC(=O)C2(C)CCN2C(=O)Cc2ccccc2Cl)c1 (stereo not drawn)	none (no result: TDP1 inh)
Cc1ccc(CNC(=O)c2cc3cc(C)ccc3n2C)cc1	none
COc1cc2c3nnc(-c4ccc(F)cc4)c-3cn(Cc3ccccc3)c2cc1OC	DT40 TDP1 no CPT 5.2µM, TDP1 cell CPT 3.3µM
c1ccc(CNc2nc(NCCc3ccncc3)c3sccc3n2)cc1	DT40 TDP1 no CPT 10µM, TDP1 cell CPT 18µM (no result: TDP1 inh)
COc1ccc(-c2nc(-c3cccnc3)no2)cc1	DT40 TDP1 no CPT 16µM, TDP1 cell CPT inconclusive (no result: TDP1 inh)
Cc1cccc2cc(CN(C(=O)c3ccc(-c4ccc(F)cc4)cc3)C3CC3)c(N3CCC(O)CC3)nc12	DT40 TDP1 no CPT 23µM, TDP1 cell CPT inconclusive (no result: TDP1 inh, ClpP mod)
CN1CCN(c2nc(-c3cccnc3)nc3scc(-c4ccccc4)c23)CC1	DT40 TDP1 no CPT 23µM, TDP1 cell CPT inconclusive (no result: ClpP mod)
OCCNc1nc(SCc2ccccc2)nc2sc3c(c12)CCC3	DT40 TDP1 no CPT 14.6µM, TDP1 cell CPT inconclusive
O=C(NCc1ccncc1)c1ccc2nc(Cc3ccccc3F)oc2c1	DT40 TDP1 no CPT inconclusive, TDP1 cell CPT 25.9µM
COc1ccc(C2c3c(-c4c(C)cc(C)cc4O)n[nH]c3C(=O)N2Cc2ccco2)cc1 (stereo not drawn)	DT40 TDP1 no CPT 16µM, TDP1 cell CPT 15µM
CCN1CCN(C(=O)C(N)Cc2ccccc2)CC1 (stereo not drawn)	none
COc1ccc(NC(=O)CN(c2cccc(C)c2C)S(=O)(=O)c2ccccc2)cc1OC	DT40 TDP1 no CPT inconclusive, TDP1 cell CPT 23µM (no result: TDP1 inh)
Cn1c(=O)[nH]c(=O)c2c1nc(N1CCCCCC1)n2Cc1cccc2ccccc12	DT40 TDP1 no CPT 16µM
N#C/C(=C\c1ccc(OCc2ccc(C(=O)O)cc2)cc1)C(=O)NCc1ccccc1	DT40 TDP1 no CPT inconclusive (no result: TDP1 inh, ClpP mod)
CCSc1ccc([C@@H]2[C@H]3C(=O)N(CC)C(=O)[C@H]3[C@]3(C(=O)OC)CCCCN23)cc1OC	DT40 TDP1 no CPT 16µM, TDP1 cell CPT inconclusive
O=C1c2ccccc2C(=O)c2c(NCCCN(CCO)CCO)cccc21	DT40 TDP1 no CPT 21µM, TDP1 cell CPT inconclusive (no result: ClpP mod)
Cc1noc(C)c1CSc1nc2ccccc2c(=O)n1-c1ccc(F)cc1F	DT40 TDP1 no CPT 7.3µM, TDP1 cell CPT 8.2µM
O=C(Nc1nc2ccc(F)cc2s1)c1cccc(S(=O)(=O)N2CCc3ccccc32)c1	DT40 TDP1 no CPT inconclusive, ClpP mod inconclusive
